Compounds with a hit are over-represented: about 12% of the library has one in this group of screens.
PLAP act = activators of human placental alkaline phosphatase. activation fold at 20 µM. hit rate 1.2% among 96,000. purified PLAP enzyme, luminescent substrate read-out; stronger effect = higher value. P05187; in the data active means activation fold above about 2
Target sequence (P05187 whole entry, looked up): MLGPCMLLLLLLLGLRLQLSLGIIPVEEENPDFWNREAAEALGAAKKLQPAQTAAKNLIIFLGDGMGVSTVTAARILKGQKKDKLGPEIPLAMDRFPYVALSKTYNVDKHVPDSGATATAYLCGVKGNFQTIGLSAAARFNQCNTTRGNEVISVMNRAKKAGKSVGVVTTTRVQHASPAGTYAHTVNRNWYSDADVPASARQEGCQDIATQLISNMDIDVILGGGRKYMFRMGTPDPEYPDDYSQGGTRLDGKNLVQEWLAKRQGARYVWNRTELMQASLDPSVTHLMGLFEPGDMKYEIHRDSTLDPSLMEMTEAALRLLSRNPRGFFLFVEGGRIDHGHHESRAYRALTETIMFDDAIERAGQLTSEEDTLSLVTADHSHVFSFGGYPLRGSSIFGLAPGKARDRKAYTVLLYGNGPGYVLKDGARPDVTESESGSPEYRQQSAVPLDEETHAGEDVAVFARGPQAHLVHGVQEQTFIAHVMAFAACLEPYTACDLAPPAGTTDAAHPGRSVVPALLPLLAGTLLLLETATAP
D1 allo mod = D1 dopamine receptor (human) allosteric modulation; P21728; HEK293 D1, CRE-luciferase, dopamine EC30 potentiation; actives deviate in either direction; B-score at 10 µM; hit rate 5.9% among 58,000;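 active means luminescence count or its row- and column-corrected plate score outside the 99.7% band of the plate's sample wells, on either side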
PostGolgi ctrl = growth of the yeast control strain, post-Golgi counter-screen; AID 738; inhibition, % at 10 µM; hit rate 5% among 98,000; efflux-deficient yeast background strain, growth absorbance A615, 16 h
PostGolgi yeast = growth inhibition of a yeast mutant, post-Golgi transport screen; AID 739; post-Golgi transport phenotypic cell assay; inhibition, % at 10 µM; hit rate 0.9% among 98,000;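 further: yeast cells grown in 1536-well plates; yeast grown about 18 h at 30C before absorbance read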
hDAT+cocaine = modulates human dopamine transporter uptake under cocaine; Q01959; LLC-PK1 hDAT cells, [14C]-dopamine uptake with cocaine IC80; actives deviate in either direction; B-score at 10 µM; hit rate 1.3% among 110,000; AID 449768;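 active means Z score or B-score, a plate-position-corrected score, falls beyond the plate's 99.7% confidence bounds, in either direction; inactive means both scores lie inside the 99.7% bounds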;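 further: scored against the spread of the other compound wells on the same plate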
Cav3 T inh = inhibitors of human Cav3.2 T-type calcium channel; Cav3.2-expressing cells, Fluo-4 calcium fluorescence FDSS; stronger effect = lower value; B-score at 10 µM; hit rate 4% among 100,000; AID 449739;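 active means single-dose well whose peak fluorescence ratio is a statistical outlier from its plate by either plate-standardised score or position-corrected B-score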
D1 mod confirm = confirmation of human D1 dopamine receptor allosteric modulators; luminescence at 10 µM; HEK293 D1 CRE-luciferase, dopamine EC30 potentiation; stronger effect = higher value; hit rate 88% among 2,200; AID 642; shares compounds with D1 allo mod;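 active means luminescence in either of two replicates above the same-plate mean plus 3 SD of the low-dose dopamine control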
D1 ag no DA = D1 (human) signaling in absence of dopamine | shares compounds with D1 allo mod | HEK293 D1 CRE-luciferase, luminescence, no dopamine; stronger effect = higher value | luminescence at 10 µM | hit rate 0.8% among 1,900 | AID 646; in the data active means luminescence above about 3900
Isoprot counter = alters isoproterenol CRE-luciferase response in HEK293 cells. shares compounds with D1 allo mod. HEK293 D1 CRE-luciferase, isoproterenol EC30 counter-screen. calls only at 10 µM. hit rate 63% among 2,200. AID 647;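 active means luminescence in either replicate above plate mean of wells with a partly effective reference agonist dose plus 3 SD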;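 further: isoproterenol raises cAMP through native beta-adrenoceptor Gs so signal bypasses D1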
Numbers without * were called inactive; i = inactive; / = not tested or not shown; + = active, no number. Unless noted, no stated cut-off is given here; in the data, active means inhibition above about 30%; inactive means the rest.

SMILES | PLAP act | D1 allo mod | PostGolgi ctrl | PostGolgi yeast | hDAT+cocaine | Cav3 T inh | D1 mod confirm | D1 ag no DA | Isoprot counter
COc1ccc(CC(=O)Nc2nc(C)cs2)cc1OC | 1 | 3.9* | -3 | 3 | 0.092 | 0.42 | 12824* | 1648 | +
CCC(C)(C)NC(=O)CN(C(=O)c1snc(C(N)=O)c1N)c1ccc2c(c1)OCCO2 | 1.6 | 6.6* | 2 | 8 | 0.088 | -0.93 | 4748 | 1392 | i
CCc1nc(NC(C)C)c2oc3ccccc3c2n1 | / | 22* | 9 | -1 | -0.35 | 1.2 | 7576* | / | +
N#Cc1c2n(c3c(=O)n(Cc4ccccc4Cl)cnc13)CCCC2 | 1.7 | 3.4* | 12 | 21 | 0.049 | 0.98 | 9264* | 1636 | +
Cc1sc2nc(C3CC3)nc(SCC(=O)N3CC(=O)Nc4ccccc43)c2c1C | 1 | / | 17 | 5 | 0.019 | 0.58 | / | / | /
CCC(=O)NCCn1ccc2ccccc21 | 1 | / | 2 | 12 | 0.56 | 1.2 | / | / | /
N#CC1=C(N)N(c2ccccc2)C(c2ccco2)C1(C#N)C#N (stereo not drawn) | 0.8 | 7.7* | 3 | 10 | -0.11 | 1.3 | 5392 | 1576 | i
COc1ccc(-c2nn3cnnc3s2)cc1OC | 0.9 | 13* | -1 | 1 | -0.78 | -0.24 | 16540* | 1640 | +
Brc1ccc(-c2noc3c2-c2nc(C4CCCCC4)sc2CC3)cc1 | / | / | / | / | -0.99 | -0.17 | / | / | /
O=C(c1ccco1)N1CCN(S(=O)(=O)c2ccc3c(c2)CCN3C(=O)C2CC2)CC1 | 1.3 | 4.2* | -1 | 18 | -1.5 | 0.78 | 11508* | 1616 | i
COc1ccc(CN(Cc2cccnc2)S(=O)(=O)c2ccc(-n3cnnn3)c(C)c2)cc1OC | 1.6 | 3.7* | 1 | 12 | 0.25 | 0.25 | 7956* | 1480 | i
O=C(CS(=O)(=O)c1cn(Cc2ccc(F)cc2)c2ccccc12)N1CCCCC1 | / | -0.74 | 10 | -3 | -1.2 | -0.56 | / | / | /
CC1(C)Cc2c(C#N)c(N)n(-c3ccccc3)c(=O)c2CO1 | 1.1 | 3.2 | 16 | 5 | 0.36 | -0.13 | / | / | /
CCOC(=O)c1[nH]c2cc(OC)c(OC)cc2c1NC(=O)CN(C)C1CCCCC1 | 1.9 | 4.3* | 28 | 8 | 2.2 | 0.3 | 10140* | 1444 | +
c1ccc(OCCCCn2cnc3ccccc32)cc1 | 1 | -1.6 | 9 | 0 | 0.15 | -2.3 | / | / | /
CC(=O)NC1CC2CCCC(C1)N2S(=O)(=O)c1ccccc1 (stereo not drawn) | 1.3 | 5.5* | -1 | 3 | 0.084 | 0.65 | 5928 | 1484 | i
CCN(CC)S(=O)(=O)c1cc(C(=O)NC2CCCCC2)ccc1C | 1.4 | -1.4 | 1 | 1 | 0.53 | 0.61 | / | / | /
Cc1ccc2nc(NC(=O)c3cccs3)sc2c1 | 1 | -2.8 | 7 | -7 | 0.77 | -0.076 | / | / | /
Nc1nnc(SCc2ccc(Cl)cc2)s1 | / | / | / | / | -0.71 | -1.2 | / | / | /
COc1ccc(S(=O)(=O)N2CCC(C(=O)N3CCc4ccccc4C3)CC2)cc1 | 1.6 | / | 5 | 17 | 2.1 | -1.1 | / | / | /
c1ccc(Nc2nc3ccccc3n3cnnc23)cc1 | / | 4.2* | 26 | 21 | 0.017 | 1.2 | 15712* | 1616 | i
CCCC(=O)Nc1sc(C)c(C)c1C(=O)Nc1cccc(C)c1 | 0.9 | / | 5 | 2 | -1.3 | -0.26 | / | / | /
O=C(Nc1cccc(F)c1)C1C2C=CC3(CN(CCCN4CCOCC4)C(=O)C13)O2 (stereo not drawn) | 1.5 | -0.5 | -5 | -2 | 0.068 | 1.2 | / | / | /
COC(=O)c1cccc(NC(=O)c2nn(C(C)C)c(=O)c3ccccc23)c1 | 0.9 | 0.038 | 13 | 1 | 0.23 | -1 | / | / | /
Cc1onc(-c2c(F)cccc2Cl)c1C(=O)Nc1nnc(C2CC2)s1 | 1.2 | / | 11 | -6 | -0.013 | 2 | / | / | /
COc1ccc(CN2C(=O)c3cccnc3C2Nc2cc(Cl)c(OC)cc2OC)cc1 (stereo not drawn) | 1.1 | 6.5* | 11 | 28 | 1.1 | -0.0076 | 10420* | / | +
CCC(c1nnnn1Cc1ccc(F)cc1)N(CCCO)Cc1cc2cc3c(cc2[nH]c1=O)OCO3 (stereo not drawn) | 1.6 | 5.5* | 7 | 13 | 0.99 | 0.06 | 4672 | 1368 | i

Source: PubChem BioAssay
